Inconclusive results are not listed. Calls of active or inactive are those of the source. Unless noted, calls follow the shape of the dose curve; as a rule, active = well fitted curve in either direction with a large enough effect (not every such curve was filed as active); inconclusive = small, poorly fitted or top-dose-only effect, or another doubt; inactive = flat fitted curve, though single readings scatter.
Key:
[1] = AP1 Signaling Pathway (AID 357);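 also: ME-180 reporter cells stimulated with EGF at its EC50 level; % is scaled to controls: 0 for no effect and ±100 for the full control effect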
Outline: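 In this screen, ME-180 cells in Opti-MEM with 0.5% dialyzed FBS received EC50 EGF and compound titrations for 5 h. AP-1 reporter beta-lactamase was detected via CCF4 ratio, giving AC50 for positive and negative modulators.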

[2] = NFAT Signaling Pathway (AID 444);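 also: carbachol stimulus at about its EC50 of 1 µM final; % is scaled to controls: 0 for no effect and ±100 for the full control effect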
Outline: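 Read-out: CCF4 FRET ratio (460 nm/530 nm) after 1 h RT dye loading, used for %activity and AC50 from titration series. Cells: Jurkat NFAT-β-lactamase/M1 line, treated with compound plus 1 uM carbachol for 5 h, 37 °C.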

[3] = Stat Signaling Pathway (AID 446);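 also: ME-180 cervical cancer cells given 40 pM IL-6 alongside compound; SIE-controlled beta-lactamase reporter measured as 460/530 nm FRET emission ratio; % is scaled to controls: 0 for no effect and ±100 for the full control effect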
Outline: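 Compound effects on IL-6-induced STAT reporter activity were measured in ME-180 cells. After overnight culture, cells were co-treated with 40 pM IL-6 for 5 hrs before beta-lactamase substrate loading at room temperature.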

[4] = target: Mitogen-activated protein kinase 10 (Mus musculus) (UniProt Q61831); assay: JNK3 AlphaScreen Assay (AID 530);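 also: kinase came from lysate of stimulated human HepG2 cells; signal reports phosphorylation of biotinylated GST-cJun 1-79 at Ser73 with 10 µM ATP; series mostly up to about 57 µM; % is scaled to controls: 0 for no effect and ±100 for the full control effect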
Outline: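 qHTS titrations with 15 min compound pre-incubation before adding ATP (10 uM final). Read-out: AlphaScreen of Ser73-phosphorylated biotin-GST-cJun using HepG2 lysate JNK3 activated by IL-1β and TNFα.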

[5] = target: 3',5'-cyclic-AMP phosphodiesterase 4B (Homo sapiens) (UniProt Q07343); assay: qHTS Assay for Inhibitors of PDE-IV (AID 607; active = well fitted activation curve with a large enough effect in the main read-out, with a control signal flat, not every such curve was filed as active; also: % of control where 0% means no effect)
Sequence of 3',5'-cyclic-AMP phosphodiesterase 4B (Homo sapiens) (Q07343 whole entry, looked up): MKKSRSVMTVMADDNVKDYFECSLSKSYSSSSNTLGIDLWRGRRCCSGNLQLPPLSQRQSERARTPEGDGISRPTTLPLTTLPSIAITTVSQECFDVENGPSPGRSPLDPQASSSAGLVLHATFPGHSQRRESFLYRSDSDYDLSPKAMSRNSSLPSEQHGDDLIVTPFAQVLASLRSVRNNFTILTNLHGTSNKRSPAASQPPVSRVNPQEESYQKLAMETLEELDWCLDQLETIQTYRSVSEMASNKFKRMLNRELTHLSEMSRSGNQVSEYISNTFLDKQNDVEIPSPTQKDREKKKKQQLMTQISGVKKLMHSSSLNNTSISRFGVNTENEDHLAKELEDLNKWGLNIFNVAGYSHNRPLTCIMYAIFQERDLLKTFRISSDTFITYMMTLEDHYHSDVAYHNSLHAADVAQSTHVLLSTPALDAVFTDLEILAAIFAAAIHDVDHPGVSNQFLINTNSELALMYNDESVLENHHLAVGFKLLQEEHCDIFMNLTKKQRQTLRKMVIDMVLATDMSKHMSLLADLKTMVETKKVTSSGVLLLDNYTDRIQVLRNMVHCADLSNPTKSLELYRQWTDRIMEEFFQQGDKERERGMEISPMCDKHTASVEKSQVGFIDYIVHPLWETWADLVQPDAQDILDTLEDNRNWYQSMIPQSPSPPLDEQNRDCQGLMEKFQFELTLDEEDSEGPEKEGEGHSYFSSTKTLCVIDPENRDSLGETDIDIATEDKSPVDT
Description: NIH Chemical Genomics Center [NCGC]
NIH Molecular Libraries Screening Centers Network [MLSCN]
The cyclic nucleotide phosphodiesterases (PDEs) are proteins that catalyze hydrolysis of 3', 5'-cyclic nucleotides, such as cyclic adenosine monophosphate (cAMP) and cyclic guanosine monophosphate (cGMP), to their corresponding 5'-nucleotide monophosphates. These enzymes play an important role in controlling cellular concentrations of cyclic nucleotides and have a central role in a variety of intracellular signaling events. cAMP PDEs are emerging as a promising class of drug targets in asthma and cardiovascular disease therapeutic areas.
There are no commercially available cell-based screening assays for PDE inhibitors: currently biochemical assays are done using pure substrates (cAMP or cGMP) and purified recombinant PDE enzymes. As with other biochemical screens on intracellular targets, false positives and false negatives may result from issues involving cell membrane permeability, cellular metabolism, and the like.
Here we report the development of a cell-based screening assay for cAMP phosphodiesterase (PDE) inhibitors. The assay is based on the BD ACTOne# technology (BD Biosciences) which utilizes a modified cyclic nucleotide-gated channel (CNG) to monitor intracellular cAMP changes in live cells. The CNG channel is localized on the plasma membrane, and opens when the intracellular cAMP level increases, resulting in ion flux and cell membrane depolarization. The influx of cations through the CNG channel can be quantified using membrane potential (MP) dyes. We modified the BD ACTOne technology to allow the detection of PDE inhibitors, and performed an inhibitor screen for PDE-IV, which is expressed endogenously in HEK293 cells. We optimized this assay in homogeneous 1536-well plate assay format for high throughput screening.
(§1) NCGC Assay Protocol Summary:
The medium contained 10% FBS (Invitrogen), 2 mM L-glutamine, and 250 ug/ml G418 (Cellgro) and 1 ug/ml puromycin (Clontech). ACTOneTM parental cells (BD Biosciences) were maintained in the same medium without puromycin.
The activity of the CNG channel was measured by BD ACTOneTM membrane potential dye kit (BD Biosciences). Forskolin, a positive control for cAMP activation and RO 20-1724, a PDE inhibitor, were both purchased from Sigma and solublized in DMSO.
Sequence,Parameter,Value,Description
1,Reagent,3 uL,1000 cells/well 1536 TC treated Black plate
3,Compound,0.5 uL,Kalypsys dispense RO 20-1724 100 uM final [A]
4,Reagent,3 uL,BD membrane potential dye
6,Compound,23 nL,Final concentration was 0.7nM to 22.9uM
8,Detector,EX 535 / EM 590 [B],Envision
Footnotes: [A] The stock 2 mM RO 20-1724 PDE inhibitor was made in 10 % DMSO. Parental cell line received 10 uM forskolin + 100 uM RO. [B] Envsion settings: Bottom Excitation 535/20 nm top emission 590/20, gain of 150 and 5 flashes per well.
Keywords: PDE, PDE-IV, cytotoxicity, flourescence, MLSMR, MLSCN, NIH Roadmap, qHTS, NCGC

[6] = target: Cytochrome P450 1A2 (Homo sapiens) (UniProt P05177); assay: p450-cyp1a2 (AID 410; calls by dose curve; also: potency is read from the fitted curve at half-maximal effect;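 as to activity change, negative = inhibition: -100% = full effect of reference inhibitor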)
Sequence of Cytochrome P450 1A2 (Homo sapiens) (P05177 whole entry, looked up): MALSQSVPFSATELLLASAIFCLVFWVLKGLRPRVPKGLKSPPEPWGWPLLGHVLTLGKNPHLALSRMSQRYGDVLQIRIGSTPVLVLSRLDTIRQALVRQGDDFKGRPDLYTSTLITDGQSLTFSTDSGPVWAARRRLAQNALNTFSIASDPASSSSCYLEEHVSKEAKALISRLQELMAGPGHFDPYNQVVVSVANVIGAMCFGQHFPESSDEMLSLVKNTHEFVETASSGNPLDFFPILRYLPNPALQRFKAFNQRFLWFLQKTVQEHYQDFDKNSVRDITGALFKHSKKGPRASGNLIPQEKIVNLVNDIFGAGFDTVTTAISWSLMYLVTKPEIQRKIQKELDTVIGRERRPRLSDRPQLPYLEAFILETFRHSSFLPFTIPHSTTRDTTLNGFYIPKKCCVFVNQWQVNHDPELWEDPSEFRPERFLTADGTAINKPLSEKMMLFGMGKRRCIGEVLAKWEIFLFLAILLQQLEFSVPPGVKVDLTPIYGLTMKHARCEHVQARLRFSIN
Protocol: The P450 gene superfamily is involved in metabolism and the clearance of xenobiotics. This assay used human CYP1A2 to measure the demethylation of luciferin 6' methyl ether (Luciferin-ME; Promega-Glo) to luciferin. The luciferin is then measured by luminescence after the addition of a luciferase detection regeant. Luciferin-ME concentration in the assay was equal to its Km for CYP1A2.
as §1
Two uL of enzyme and substrate mix (final concentrations: 20nM CYP1A2, 100uM Luciferin-ME, 100mM KPO4) were dispensed into a white, solid bottom 1536-well microtiter plate. 23nL of compound was transferred by a pin tool. The plate was incubated at room temperature for 10 min. Two uL of an NADPH regeneration solution (Promega supplied reagent) was dispensed and the reaction was allowed to continue for 60 min at room temperature. Then the reaction was stopped by reconstituted detection reagent. After another 20 min of incubation the plate was read on the ViewLux (Perkin Elmer) at 60 sec exposure and 2x2 binning. This protocol was carried out with Promega-Glo reagents and further information can be found at http://www.promega.com/tbs/tb325/tb325.pdf. Data were normalized to the to AC100 inhibition (57 uM furafylline).

[7] = target: Glucocorticoid receptor (Homo sapiens) (UniProt P04150); assay: GR-GFP Redistribution (AID 450;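 active = compounds whose dose series gives a full or clear partial fitted curve of increased nuclear translocation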; also: potency is read from the fitted curve at half-maximal effect); conditions: U2OS GR-GFP nuclear translocation, laser cytometry, 2 h
Sequence of Glucocorticoid receptor (Homo sapiens) (P04150 whole entry, looked up, the tested form may be a part): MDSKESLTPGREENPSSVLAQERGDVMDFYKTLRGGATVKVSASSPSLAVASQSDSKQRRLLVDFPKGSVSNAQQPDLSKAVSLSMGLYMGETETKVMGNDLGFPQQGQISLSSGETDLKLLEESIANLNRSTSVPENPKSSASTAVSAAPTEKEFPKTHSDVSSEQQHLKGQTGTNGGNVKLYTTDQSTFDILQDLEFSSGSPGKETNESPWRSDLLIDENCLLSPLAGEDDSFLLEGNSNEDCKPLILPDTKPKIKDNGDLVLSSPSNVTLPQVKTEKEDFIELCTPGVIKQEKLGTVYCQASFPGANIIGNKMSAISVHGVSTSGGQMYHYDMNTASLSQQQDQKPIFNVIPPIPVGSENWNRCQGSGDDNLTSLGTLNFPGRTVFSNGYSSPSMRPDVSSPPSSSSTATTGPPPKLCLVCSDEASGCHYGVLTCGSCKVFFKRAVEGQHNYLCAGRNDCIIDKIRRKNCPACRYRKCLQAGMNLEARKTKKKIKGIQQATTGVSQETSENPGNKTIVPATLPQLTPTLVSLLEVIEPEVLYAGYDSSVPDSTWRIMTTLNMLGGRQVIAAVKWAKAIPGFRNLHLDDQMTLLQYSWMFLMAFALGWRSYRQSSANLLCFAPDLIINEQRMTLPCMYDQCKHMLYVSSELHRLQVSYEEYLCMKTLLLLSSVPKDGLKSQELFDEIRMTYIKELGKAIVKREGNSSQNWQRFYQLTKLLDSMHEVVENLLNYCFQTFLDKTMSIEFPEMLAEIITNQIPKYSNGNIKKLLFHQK

[8] = target: Glucocorticoid receptor (Homo sapiens) (UniProt P04150); assay: GR-EFC Redistribution (AID 451; calls by dose curve; also: potency is read from the fitted curve at half-maximal effect); conditions: CHO-K1 GR-EFC translocation, beta-gal luminescence, 2 h
Outline: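 Translocation of GR-ED fusion to nuclear EA restores b-gal, read by luminescence after 1 h room-temperature detection. Engineered CHO-K1 biosensor cells, 1,000/well, exposed 2 h at 37 C to titrations up to 46 uM final.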

[9] = target: Guanine nucleotide-binding protein G(i) subunit alpha-1 (Homo sapiens) (UniProt P63096); assay: qHTS Assay for Inhibitors of RGS12 GoLoco Motif Activity (Green Fluorophore) (AID 879; active = well fitted curve in the direction sought with a large enough effect;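 also: 0% = labeled peptide with Gαi1 and full inhibition = labeled peptide alone without protein; negative values mean loss of peptide binding seen as reduced polarization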)
Sequence of Guanine nucleotide-binding protein G(i) subunit alpha-1 (Homo sapiens) (P63096 whole entry, looked up): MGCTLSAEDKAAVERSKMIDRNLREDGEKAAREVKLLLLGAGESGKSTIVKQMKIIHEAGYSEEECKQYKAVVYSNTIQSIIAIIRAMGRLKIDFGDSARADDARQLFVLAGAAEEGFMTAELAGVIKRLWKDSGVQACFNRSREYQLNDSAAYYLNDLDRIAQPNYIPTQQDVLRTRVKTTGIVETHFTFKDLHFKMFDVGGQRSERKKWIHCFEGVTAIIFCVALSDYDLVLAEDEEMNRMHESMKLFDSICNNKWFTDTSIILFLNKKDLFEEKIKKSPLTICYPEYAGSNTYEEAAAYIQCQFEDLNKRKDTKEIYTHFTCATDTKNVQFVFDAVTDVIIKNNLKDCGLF
Outline: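 A drop in FITC polarization marked displacement of the FITC-tagged RGS12 GoLoco peptide (10 nM) from Gαi1 (50 nM). Compounds were incubated 10 min at room temperature in Tris pH 7.5 buffer containing 150 mM NaCl, 0.1 mM GDP and 0.05% NP40; unlabeled peptide titration served as control.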

[10] = target: Lysosomal acid glucosylceramidase (Homo sapiens) (UniProt P04062); assay: Glucocerebrosidase-p2 (AID 348; in the data active = potency below about 10 µM; also: potency is read from the fitted curve at half-maximal effect); conditions: purified GBA, blue fluorogenic substrate, 40 min
Sequence of Lysosomal acid glucosylceramidase (Homo sapiens) (P04062 whole entry, looked up): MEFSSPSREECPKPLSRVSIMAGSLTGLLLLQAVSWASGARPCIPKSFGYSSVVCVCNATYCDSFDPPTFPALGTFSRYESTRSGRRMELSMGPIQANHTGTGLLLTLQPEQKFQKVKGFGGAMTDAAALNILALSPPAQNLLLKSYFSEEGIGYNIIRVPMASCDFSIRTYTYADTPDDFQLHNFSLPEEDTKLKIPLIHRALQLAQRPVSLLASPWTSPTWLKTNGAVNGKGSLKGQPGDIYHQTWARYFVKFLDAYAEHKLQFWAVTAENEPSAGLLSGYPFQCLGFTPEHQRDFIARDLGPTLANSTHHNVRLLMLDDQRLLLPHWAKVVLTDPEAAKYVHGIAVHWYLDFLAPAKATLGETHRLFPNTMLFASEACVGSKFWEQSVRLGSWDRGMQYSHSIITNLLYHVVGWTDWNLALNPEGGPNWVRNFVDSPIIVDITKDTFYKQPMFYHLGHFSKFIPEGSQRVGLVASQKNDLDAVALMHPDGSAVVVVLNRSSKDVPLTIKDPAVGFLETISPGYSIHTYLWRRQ
Outline: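 Normal human glucocerebrosidase (0.2 nM) with blue fluorogenic substrate (80 uM final) in citrate/phosphate pH 5.9 with 10mM sodium taurocholate, 0.01% tween-20; 40 min RT, NaOH/glycine stop; fluorescence Ex 365/Em 440; AC50 from a titration from 0.6 nM upwards.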

C[C@H]1C[C@@H]2[C@@H]([C@@H](O)C[C@@]3(C)[C@H]2CC[C@]3(O)C(=O)CO)[C@@]2(C)C=CC(=O)C=C12
inactive: outcome [1] | outcome [2] | outcome [3] | outcome [4] | outcome [5]

O=c1c2ccccc2nc2n1CCc1c-2[nH]c2ccccc12
inactive: outcome [2] | outcome [3] | Potency [7] > 46 µM | Potency [8] > 46 µM | outcome [4] | outcome [5] | outcome [9]
active: Potency [6] 0.316 µM

COC(=O)C[C@](O)(CCCC(C)(C)O)C(=O)O[C@@H]1C(OC)=C[C@]23CCCN2CCc2cc4c(cc2[C@H]13)OCO4
inactive: Potency [6] | Potency [7] > 46 µM | Potency [8] > 46 µM | outcome [4] | outcome [5]

CN(C)CCCN=c1c2ccccc2n(C)c2[nH]c(=O)n(C)c(=O)c12
inactive: Potency [10] > 11.4 µM | outcome [1] | Potency [7] > 46 µM | Potency [8] > 9.22 µM | activity change, negative = inhibition [4] 0.481% [at 11.4 µM] | outcome [5]
active: Potency [6] 5.01 µM

CC(C)c1ccc(Cn2ccc3c4c(N)nc(NC5CC5)nc4ccc32)cc1
inactive: Potency [7] > 46 µM | Potency [8] > 46 µM | outcome [4]
active: Potency [6] 1.58 µM

O=C(O)[C@H](Cc1c[nH]c2ccccc12)N1C(=O)c2ccccc2C1=O
inactive: Potency [10] > 11.4 µM | outcome [1] | activity change, negative = inhibition [6] -8.3% [at 2.29 µM] | outcome [2] | outcome [3] | Potency [7] > 46 µM | Potency [8] > 9.22 µM | activity change, negative = inhibition [4] -0.545% [at 11.4 µM] | outcome [5]

Nc1ccc(S(=O)(=O)Nc2ncccn2)cc1
inactive: outcome [1] | Potency [6] | outcome [2] | outcome [3] | outcome [4] | outcome [5]
